# Measured values from PubChem BioAssay AID588726 (The Scripps Research Institute Molecular Screening Center, 2011).
# The campaign covered roughly 360,000 compounds. About 8,200 (2.3%) were called active. The sample as a whole holds a higher share of actives than the screen did. Values without a mark were called inactive. Rule as the data show it: active = inhibition above about 27%; inactive = the rest.
# Biological target: Fructose-bisphosphate aldolase (Mycobacterium tuberculosis (strain ATCC 25618 / H37Rv)) (UniProt P9WQA3)
# Sequence (P9WQA3 whole entry, looked up): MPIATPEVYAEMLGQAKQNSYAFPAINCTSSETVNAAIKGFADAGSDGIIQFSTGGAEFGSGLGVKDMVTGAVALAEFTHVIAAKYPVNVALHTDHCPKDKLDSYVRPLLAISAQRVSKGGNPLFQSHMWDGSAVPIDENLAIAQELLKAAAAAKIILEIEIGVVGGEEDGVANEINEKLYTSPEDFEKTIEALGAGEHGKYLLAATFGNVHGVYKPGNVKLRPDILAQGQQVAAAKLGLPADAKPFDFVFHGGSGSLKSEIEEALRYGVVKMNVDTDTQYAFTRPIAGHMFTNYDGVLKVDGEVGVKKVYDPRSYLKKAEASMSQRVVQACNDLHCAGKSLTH
# Experiment: M. tuberculosis aldolase activity blockers – biochemical, fluorescence, strain H37Rv, primary screen (AID 588726);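 also: 0% = vehicle and 100% = reference inhibitor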
# Details: purified M. tuberculosis FBA, fluorescence read-out, at 1 µM, active compounds read high
row,Structure (SMILES),inhibition
1,Cc1cccn2c(=O)c3cc(C(=O)NCCN4CCOCC4)c(=N)n(Cc4cccnc4)c3nc12,131% (active)
2,O=C(Nc1cccc(F)c1)c1coc(=O)c(Br)c1,171% (active)
3,Cc1ccc(CSCC(=O)N(C)CC(=O)Nc2ccc(C)cc2)cc1,-2.58%
4,Cc1cccc(NC(=O)c2cc(S(=O)(=O)N3CCC4(CC3)OCCO4)ccc2F)c1,-0.22%
5,CCCCCN1CC(O)=C(c2ccccc2)C1=N,-3.67%
6,Cc1ccc(-c2nnc(-n3nnc4ccccc43)c3ccccc23)cc1,-0.52%
7,CC(Oc1ccc(F)cc1)C(=O)N1CCN(c2ncccn2)CC1 (stereo not drawn),1.68%
8,OC[C@@H]1CN(Cc2ccc3c(c2)OCO3)C[C@H](n2cnc3c(NCc4ccco4)ncnc32)O1,0.71%
9,Cc1cc(C(=O)N2CCC(C(=O)O)CC2)c(C(F)(F)F)o1,-0.52%
10,COc1cc(-c2nnc(NC(=O)CS(=O)(=O)c3ccc(Cl)cc3)o2)cc(OC)c1OC,-1.58%
11,C=CCn1c(C(C)NC(=O)CC)nc2ccccc21 (stereo not drawn),3.68%
12,Cc1nc2cccnc2nc1C,-0.64%
13,CCCCCN(C(=O)NC(=O)Nc1ccccc1OC)S(C)(=O)=O,-0.28%
14,CCOC(=O)N1CCN(C(=O)c2ccc3c(c2)N(Cc2ccc(C)cc2)CCS3)CC1,7.61%
15,CCCCC(NC(=O)c1cccc(Br)c1)C(=O)O (stereo not drawn),3.7%
16,CCOc1ccc(N(CC(=O)Nc2ccccc2F)S(=O)(=O)c2c(C)[nH]c(=O)[nH]c2=O)cc1,0.28%
17,CC(=O)Nc1ccc(S(=O)(=O)NCCC(=O)N2CCN(c3ccccc3Cl)CC2)cc1,3.53%
18,C/C(=N\NC(=O)c1ccc(CSc2nc(C)cc(C)n2)cc1)C1CCCCC1,-4.8%
19,Cc1nc2nc[nH]n2c(=O)c1C/C=C/c1ccccc1,-4.22%
20,COc1ccc2c(c1)OC(O)(C(F)(F)C(F)F)CC2=O (stereo not drawn),-0.78%
21,O=C(Cn1nnc(-c2ccccc2)n1)NC(=O)NC1CCCC1,0.56%
22,O=C(NC1CCCC1)C(c1ccco1)N(C(=O)c1ccco1)c1ccc(F)cc1 (stereo not drawn),-0.27%
23,CN(C)Cc1c(O)ccc2c(=O)c(-c3ccccc3Cl)coc12,96.3% (active)
24,Cc1cc(=O)oc2c(C(=O)c3ccccc3)c(OCC(N)=O)ccc12,0.48%

row,Structure (SMILES),inhibition
1,COc1ccc(OC)c(S(=O)(=O)Nc2ccccc2F)c1,-2.78%
2,O=P(O)(CP(=O)(c1ccccc1)c1ccccc1)c1ccccc1O,-1.86%
3,O=C(N/N=C/c1cccc([N+](=O)[O-])c1)C1CC(=O)N(c2ccc(Br)cc2)C1 (stereo not drawn),2.78%
4,Cc1cc(C)c(S(=O)(=O)c2ccccc2)c(OC(=O)c2c(F)cccc2Cl)n1,2.73%
5,O=C(COC(=O)c1ncc(Cl)c(Cl)c1Cl)NCc1ccccc1,3.15%
6,CCc1c(C)nc2cc(C)[nH]n2c1=O,27.9% (active)
7,O=c1cc(C(F)(F)F)[nH]c(=O)n1C1CCCCC1,-0.44%
8,CC1(C(=O)NCc2ccco2)Cc2c(-c3ccc4c(c3)OCO4)ccnc2O1 (stereo not drawn),46.9% (active)
9,CCc1nccn1CCC(=O)N1CCCC(N2CCN(c3ccccc3F)CC2)C1 (stereo not drawn),-1.12%
10,COc1ccc(OCCNC(=O)c2cc(C3CC3)nc3c2cnn3C(C)C)cc1,7.43%
11,NS(=O)(=O)c1ccc(CCNC(=O)CNC(=O)Cc2ccccc2)cc1,4.09%
12,CC1CN(c2cc(=O)n(Cc3ccc(F)cc3)c(=O)[nH]2)CC(C)O1 (stereo not drawn),-1.34%
13,O=C(CSCc1ccccc1Cl)NNC(=O)c1ccccc1,-0.9%
14,O=C(COC(=O)c1ccc2ncsc2c1)Nc1ccc(Cl)cc1,0.06%
15,COc1ccc(NC(=O)/C(N=Nc2cccc(S(=O)(=O)Nc3ccc(SC(F)F)cc3)c2)=C(\C)O)cc1,-0.31%
16,O=C(CSc1nc2c(cnn2-c2ccc(F)cc2)c(=O)[nH]1)N1CCCCCC1,2.6%
17,CN(C)c1ccnc(Nc2ccc(F)cc2)c1C#N,-3.67%
18,COc1cccc(NC(=O)[C@H](Cc2c[nH]c3ccccc23)NC(=O)[C@@H]2Cc3ccccc3CN2)c1,10.6%
19,Cc1ccc(F)c(S(=O)(=O)NC(=O)C2(C)CCN2C(=O)c2ccco2)c1 (stereo not drawn),-2.4%
20,CC1(C)CC(=O)c2c(n(S(=O)(=O)c3ccccc3)c3ccc(NS(=O)(=O)c4ccccc4)cc23)C1,-1.63%
21,O=C(CCCN1C(=O)CSc2ncccc21)N1CCN(c2cccc(C(F)(F)F)c2)CC1,3.32%
22,Oc1c(Cl)cc(Cl)c(Cl)c1Cc1c(O)c(Cl)cc(Cl)c1Cl,0.15%
23,O=S1(=O)CCOC[C@H](Cc2ccccc2)N1Cc1ccccc1Br,-3.56%
24,NNc1cccc(C=Cc2ccccc2)cc1=O,21.6%

row,Structure (SMILES),inhibition
1,Nc1c(-c2ccc(F)cc2)cnc2ncnn12,1.26%
2,CCOC(=O)CCCCCC(=O)Nc1ccc2c(c1)CC(=O)N([C@@H](C)CO)C[C@H](C)[C@@H](CN(C)Cc1ccccc1)O2,1.41%
3,COc1ccccc1-n1c(C)nc2cc(C(=O)NCc3ccc4c(c3)OCO4)ccc21,0.13%
4,O=C(COc1cc(Cl)c(Cl)cc1Cl)NC(=O)NC1CCCC1,5.04%
5,Clc1nc(NC2CCCC2)nc(N2CCOCC2)n1,2.59%
6,COc1ccc(CCNc2ncnc3c2nnn3Cc2ccccc2)cc1,0.68%
7,COc1ccc2c(C)c(CCC(=O)NC3CC3)c(=O)oc2c1C,162% (active)
8,COc1ccc(C(=O)NCCSc2ccccc2C)cc1,0.09%
9,CCCC(C(=O)NCc1ccco1)N(C(=O)CNS(=O)(=O)c1ccccc1)C1CCCC1 (stereo not drawn),0.18%
10,CCCCC(=O)NNC(=S)NC(=O)C(c1ccccc1)c1ccccc1,6.76%
11,CN(CCNC(=O)c1cc2c(-c3ccccc3F)nn(C)c2s1)C1CCCCC1,73.3% (active)
12,COc1ccc(C(=O)Nc2ccc(C(=O)NCC3CCCO3)cc2)c(OC)c1OC (stereo not drawn),-1.55%
13,Cc1cccc(CCNC(=O)Cn2ncc3c([nH]c4ccc(C)cc43)c2=O)c1,1.24%
14,CCCSc1ncccc1C(=O)O,0.16%
15,CCNC(=S)Nc1ccc2c(c1)c(=O)n(C)n2Cc1ccc(Cl)cc1,59.7% (active)
16,CNc1cncc(-c2ccc(NS(C)(=O)=O)cc2)n1,174% (active)
17,Cc1cc(C)cc(OCC(=O)NNC(=O)c2cc3ccccc3oc2=O)c1,1.86%
18,CCOc1ccc(NC(=O)c2ccc(NC(=O)C3CCCO3)cc2)cc1 (stereo not drawn),0.48%
19,O=C(Nc1ccc(-c2nnc(-c3ccccc3)o2)cc1)C1CCCO1 (stereo not drawn),61.2% (active)
20,CCOC(=O)NN1C(=O)c2ccccc2NC1c1cccc(O)c1 (stereo not drawn),31.7% (active)
21,Cn1c(CCc2ccccc2)nnc1SCC(N)=O,-0.79%
22,COc1ccc(CCNC(=O)c2ccc(NC(=O)CC3SC(N4CCCCC4)=NC3=O)cc2)cc1OC (stereo not drawn),1.72%
23,COc1ccccc1N(CC(=O)N/N=C(\C)c1ccccc1O)S(=O)(=O)c1ccc(C)cc1,2.36%
24,CCCN(C(=O)CSc1nnc(N)s1)c1c(N)n(Cc2ccccc2)c(=O)[nH]c1=O,48.3% (active)

row,Structure (SMILES),inhibition
1,COc1ccc(NC(=O)c2sccc2SCC#N)cc1,0.88%
2,CC(C)(C)OC(=O)Nc1ccc([C@@H](NC(=O)OC(C)(C)C)C(=O)OC(C)(C)C)cc1,-1.85%
3,COC(=O)Cc1c(C)c2ccc(OCC(=O)NCc3ccc4c(c3)OCO4)cc2oc1=O,12%
4,CC(=O)Oc1cc2c(C(=O)NCCN3CCOCC3)c(C)oc2c2ccccc12,0.36%
5,COc1ccccc1C(=O)Nn1c(-c2cccs2)nc2ccccc2c1=O,0.05%
6,CN1OC(COC(=O)c2ccc(Cl)cc2)CC1c1ccccc1 (stereo not drawn),0.19%
7,CCN(CC(=O)Nc1c(F)cccc1F)C(=O)c1ccc(-c2ccccc2)cc1,1%
8,CCCN1C2=C(C(=O)CCC2)C(c2ccc(O)c(Br)c2)C2=C1CCCC2=O,-1.2%
9,CC(=O)N1C(=O)/C(=C2\SC(=S)N(NC(=O)c3ccc(O)cc3)C2=O)c2ccccc21,31.8% (active)
10,COc1ccccc1N(C)S(=O)(=O)c1ccc(C(=O)NC2CCCCCC2)cc1,2.13%
11,Cn1c(=O)c(C(=O)Nc2ncccn2)c(O)c2ccccc21,7.7%
12,Cc1ccccc1NC(=O)NC1(C(=O)N2CCCC2)CCCCC1,-0.74%
13,COC(=O)C1NN=C(C(=O)c2ccc(Br)cc2)C1c1cccc(Br)c1 (stereo not drawn),-2.34%
14,Cc1sc2ncnc(SCC(=O)Nc3ccc(CN4CCCC4)cc3)c2c1C,-0.95%
15,CCN(CCn1cccn1)C(=O)CC1C(=O)NCCN1Cc1cccc(OC)c1OC (stereo not drawn),0.01%
16,OC[C@@H]1CN(Cc2cccs2)C[C@H](n2cnc3c(NC4CCCC4)ncnc32)O1,-0.13%
17,CC(=O)N1CCN(C(=O)c2cc(-c3ccc(Cl)s3)nc3ccccc23)CC1,83.4% (active)
18,CCCCCn1c(=O)c(C(=O)OCC)c(Cl)c2ccccc21,1.96%
19,COc1ccc(-c2c(C(C)=O)c(C)nc3sc4c(=O)n(-c5ccc(C)cc5)nnc4c23)cc1,3.94%
20,O=C(NCCCN1CCOCC1)c1ccccc1NS(=O)(=O)c1ccc(F)cc1,2.85%
21,CC(=O)N1CC(=O)N(CC(=O)Nc2ccc(Br)cc2)C1=S,-0.11%
